Measured values reported in PubChem BioAssay AID602400 (Sanford-Burnham Center for Chemical Genomics, 2012).
Unmarked numbers belong to inactive results. The rule behind the calls is not given here.

Assay: off-target activity on Bfl-1 – biochemical, set 4, counter-screen for UBC13 polyubiquitination inhibitor project, SAR follow-up (AID 602400)
Settings: Bfl-1 counterscreen for UBC13 inhibitors
With `O=C(NCC1CCN(Cc2ccc(Cl)c(Cl)c2)CC1)C1CCCN(c2ncnc3c2nc2n3CCCC2)C1` (stereo not drawn) the IC50 was over 100 µM. In the case of `O=C(c1ccco1)N1CCN(C(=O)C2CCN(c3ncnc4c3nc3n4CCCCC3)CC2)CC1`, the IC50 is reported as over 100 µM. With `O=C(NCc1ccc(Cl)c(Cl)c1)C1CCN(c2ncnc3c2nc2n3CCCCC2)CC1` the IC50 was over 100 µM.
